Assay outcomes deposited in PubChem BioAssay by National Center for Advancing Translational Sciences (NCATS).
IkB signaling: inhibitors of IkB signaling in ABC-DLBCL cells. ABC-DLBCL IkBa-CBG/CBR dual luciferase ratio, 4 h; response scale: scaled: untreated 0%, proteasome inhibitor 100%. Potency, µM (series often up to 57.1 µM), for inactives: top-dose IkBa stabilization activation. 110,000 tested, 0.04% active. AID 445; active = well fitted curve in the direction sought with a large enough effect in the signal ratio, not every such curve was filed as active; inconclusive = small, poorly fitted or top-dose-only effect, or a change in a side signal; the % refers to the signal ratio;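 also: the direction sought is a rising ratio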
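In this assay, an IκBα–CBG68 fusion accumulates when IKK-driven degradation is blocked; native CBR normalizes for cell number. OCI-Ly3 cells were treated 4 h with compound and doxycycline, then green and red light read after Chroma-Glo addition.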
ERK AVP inh: inhibitors of vasopressin-stimulated ERK signaling pathway; HEK293-V1b, vasopressin-stimulated pERK AlphaScreen; Potency, µM (highest dose often 57.5 µM), for the others: top-dose activity, negative = inhibition, most hits filed as inhibitors; 72,000 tested, 0.99% active; also: % is scaled to controls: 0 for no effect and ±100 for the full control effect; nearly all actives have a fitted effect of over 55% in size
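HEK293 cells stably expressing V1b receptor, preincubated 30 min at 37 °C with compound, then stimulated 5 min with 25 nM vasopressin. Phospho-ERK by AlphaScreen SureFire after 5 h RT; normalized to DMSO and vasopressin; AC50 by Hill fit.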
TSHR agonist: agonists of human thyroid stimulating hormone receptor; P16473; HEK293-CNG-TSHR cells (CNG channel as cAMP sensor), membrane potential dye, cAMP; 73,000 tested, 0.48% active; Potency, µM (highest dose often 57.1 µM), for the others: at the highest dose activation, hits mostly activators; active = well fitted activation curve with a large enough effect in the main read-out, with a control signal flat, not every such curve was filed as active; inconclusive = small, poorly fitted or top-dose-only effect, or a change in a side signal; inactive = no such curve, though single readings can be large or run the other way; % of control where 0% means no effect;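 also: the control signal comes from parental cells without the receptor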
Target sequence (P16473 whole entry, looked up): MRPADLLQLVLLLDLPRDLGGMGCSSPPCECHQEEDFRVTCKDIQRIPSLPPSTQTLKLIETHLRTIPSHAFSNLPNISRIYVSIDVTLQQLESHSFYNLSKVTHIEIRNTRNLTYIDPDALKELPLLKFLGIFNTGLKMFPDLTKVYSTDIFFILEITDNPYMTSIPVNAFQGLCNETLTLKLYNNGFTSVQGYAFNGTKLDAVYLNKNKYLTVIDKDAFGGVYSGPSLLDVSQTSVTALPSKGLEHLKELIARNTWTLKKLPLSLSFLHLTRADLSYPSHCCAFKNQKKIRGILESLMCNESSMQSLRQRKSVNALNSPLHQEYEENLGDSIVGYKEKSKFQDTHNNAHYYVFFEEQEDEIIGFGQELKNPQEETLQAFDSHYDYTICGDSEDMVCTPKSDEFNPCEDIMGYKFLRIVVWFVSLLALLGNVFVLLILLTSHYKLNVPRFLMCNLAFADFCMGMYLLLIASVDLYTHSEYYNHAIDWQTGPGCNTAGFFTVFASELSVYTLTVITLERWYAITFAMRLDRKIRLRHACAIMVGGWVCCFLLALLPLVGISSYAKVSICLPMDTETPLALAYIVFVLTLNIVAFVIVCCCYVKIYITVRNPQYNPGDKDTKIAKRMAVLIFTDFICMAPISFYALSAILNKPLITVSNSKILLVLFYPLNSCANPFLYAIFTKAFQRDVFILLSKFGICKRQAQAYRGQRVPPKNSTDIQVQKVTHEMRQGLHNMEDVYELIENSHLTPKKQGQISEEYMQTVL
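HEK 293 cells stably expressing TSHR and a modified CNG channel, with CNG-only parental cells as counterscreen, were preloaded 60 min at room temperature with membrane potential dye containing 100 uM RO 20-1724. Compound exposure was 30 min, and depolarization was read as fluorescence at 590 nm.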
CRE-bla Fsk: CRE-bla signaling modulation under forskolin stimulation. CHO CRE-bla reporter (cAMP response element driving beta-lactamase), forskolin EC10, beta-lactamase ratio. Potency, µM (doses to about 38.2 µM), for inactives: top-dose activity change, negative = inhibition, hits mostly activators. 71,000 tested, 2.5% active; active = well fitted activation curve with a large enough effect in the signal ratio, with a control signal flat, not every such curve was filed as active; inconclusive = small, poorly fitted or top-dose-only effect, or effect the other way, or a change in a side signal; the % refers to the signal ratio; also: % of control where 0% means no effect
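CRE-bla CHO cells stimulated with EC10 NKH 477 (water-soluble forskolin) and compound titrations, 3 h at 37C; beta-lactamase read with CCF4 after 2 h at room temperature. Activity from 460/530 nm emission ratio, AC50 values for positive or negative modulation.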
HEK293 cAMP ctrl: parental HEK293 cAMP activation (counter-screen) | parental HEK293 CNG cAMP sensor, membrane potential fluorescence | Potency, µM (titrated, usually from 57.1 µM), without a hit: at the highest dose activation, actives largely listed as activators | 73,000 tested, 2.5% active | AID 938; also: % of control where 0% means no effect; nearly all actives have a fitted effect of over 55% in size
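Parental HEK 293 cells stably expressing a cAMP-gated CNG channel were loaded with membrane potential dye containing 100 uM RO 20-1724 for 60 min. Compound added for 30 min; depolarization read as fluorescence intensity at 590 nm.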
* = called active by the depositor; ? = inconclusive; . = no result shown; [ ] = another dose, or the depositor's remark. Rows were chosen to be rich in hits. Some 3.6% of all compounds tested hit in one or more screens of this group. Unless noted, calls follow the shape of the dose curve; as a rule, active = well fitted curve in the direction sought with a large enough effect; inconclusive = small, poorly fitted or top-dose-only effect, or another doubt; inactive = no such curve, though single readings can be large; an effect the other way counts as inactive or inconclusive. Potency is read from the fitted curve at half-maximal effect.

SMILES	IkB signaling	ERK AVP inh	TSHR agonist	CRE-bla Fsk	HEK293 cAMP ctrl
Cc1nc2cnc(OCc3ccccc3)nc2n(CCC#N)c1=O	1%[11.4 µM]	-17%	?	7%	?
Cc1cc(CNC(=O)[C@@H]2C[C@H]2[C@@H](NP(=O)(c2ccccc2)c2ccccc2)c2ccccc2)nn1C	.	16%	4%	4%	8%
CN(C)c1ncc2nc(-c3ccc(F)cc3)c(=O)n(-c3ccccc3)c2n1	-2%[11.4 µM]	17%	?	2.5µM*	?
Cc1cc(O)cc(=O)o1	.	13%	.	.	.
Clc1ccccc1C(Nc1ncccn1)Nc1ncccn1	1%[11.4 µM]	14%[11.5 µM]	-1%[11.4 µM]	-3%[7.6 µM]	-1%[11.4 µM]
COc1cc(/C=C(\C#N)C(N)=O)cc(CSc2nc3ccccc3s2)c1O	0%	-18%	10%	25µM*	1%
CSc1nc(SC)c2c3c(oc2n1)COC(C)(C)C3	-1%	-9%	.	0%	31%
Nc1nc(SCC(=O)N2CCc3ccccc3C2)[nH]c(=O)c1-c1ccccc1	3%	-17%	8%	3%	10%
CC(C)CC(c1nnnn1C(C)(C)C)N1CCN(C2CCCC2)CC1 (stereo unspecified)	6%	0%	?	-2%	13µM*
CCOc1cc2c(cc1OCC)C(c1ccc(O)c(OC)c1)NCC2 (stereo unspecified)	-3%	-15%	10%	?	6%
N#Cc1nc(COc2ccccc2)oc1N1CCN(c2cccc(Cl)c2)CC1	-1%	-9%	?	-10%	?
O=C(Oc1ccc(/C=N/O)cc1)c1ccccc1	1%	1%	4%	-5%	0%
CCC/C=C(\CCC)C(NC(=O)c1ccc(C(F)(F)F)cc1)c1ccccc1 (stereo unspecified)	.	5%	?	?	16µM*
CCN1CCN(C(=O)c2cc3c(=O)oc4ccc(C)cc4c3s2)CC1	0%	11%	2%	2.5µM*	4%
CN(C)c1ncc2nc(CCc3ccccc3)c(=O)n(C3CC3)c2n1	-4%[11.4 µM]	-7%	?	3.2µM*	?
O=C(NCc1ccco1)NCC(F)(F)F	-2%	-18%	7%	-3%	7%
COc1ccc(S(=O)(=O)n2nc(-c3cc(OC)c(OC)c(OC)c3)cc2N)cc1OC	7%	-17%	16%	5µM*	10%
N#CC1=C(N)C(C#N)(C#N)[C@H](c2ccoc2)[C@H]2CN(Cc3ccccc3)CC=C12	6%	-8%	-9%	10µM*	1%
COc1ccc(C(=O)CSc2nc3cc(C(=O)NC4CCCC4)ccc3c(=O)n2CC2CCCO2)cc1 (stereo unspecified)	0%	.	.	.	.
[O-][n+]1onc2c1CCc1nnccc1-2	3%	-11%	5%	?	6%
O=C(CCCN1CCC(c2ccccc2)C1)c1ccc2c(c1)OCCO2 (stereo unspecified)	1%	-25%	3%	-8%	0%
CCOC(=O)c1ccc(Oc2nc(NC(C)(C)C)nc(N(C)C)n2)cc1	?	-4%	?	-10%	25µM*
CC(=O)N1CCC[C@@]2(CCN(c3ccncc3)C2)C1	0%[11.4 µM]	8%	6%	-4%	29%
COc1ccc2[nH]cc(CCNc3cc(-c4ccc5c(c4)OCO5)ncn3)c2c1	-2%[11.4 µM]	?	12%	?	4%
Cc1ccc(N2CC(c3nc4ccccc4[nH]3)CC2=O)c(C)c1 (stereo unspecified)	-1%	.	-1%	5%	6%
SMILES	IkB signaling	ERK AVP inh	TSHR agonist	CRE-bla Fsk	HEK293 cAMP ctrl
O=C(O)CCCn1nc(-c2ccccc2)c2ccccc21	2%	.	?	10%	0.16µM*
O=C(O)CCCNc1cc(N2CCC3(CC2)OCCO3)c2noc3c2c1C(=O)c1ccccc1-3	?	32%	-19%	10µM*	-24%
CCCc1c(OCCCOc2ccc(OCC(=O)O)cc2)ccc(C(C)=O)c1O	0%	-1%	-3%	2.5µM*	0%
CCCn1c(N2CCN(CC(=O)c3c(C)n(C)c4ccccc34)CC2)nc2c1c(=O)[nH]c(=O)n2C	1%	?	13%	7.9µM*	5%
Cc1ccc(NC(=O)Cn2c(=O)c3cc(Cl)ccc3n3nncc23)cc1	0%	.	.	.	.
COc1cc(NC(=O)CN2C(=O)c3ccccc3C2=O)c(C(=O)O)cc1OC	-1%	-5%	27%	-6%	1%
CCC(=O)c1ccc(OCC(=O)Nc2nn3cnnc3s2)cc1	1%	32µM*	-1%	-1%	-13%
COc1ccc(CCNC(=O)C2CC(=O)N(CCc3ccccc3)C2)cc1OC (stereo unspecified)	1%	.	.	.	.
Nc1c(C(=O)NCc2ccco2)nnn1Cc1ccccc1	2%	6%	?	?	?
COc1cc(NC(=O)C2CCC(CNc3c(N4CCCCC4)c(=O)c3=O)CC2)cc(OC)c1 (stereo unspecified)	3%	3%	-5%	-13%	-1%
COC(=O)c1ccccc1NC(=O)CSc1nnc(COc2cccc(OC)c2)n1C	-1%	7%	?	2%	13µM*
COC(=O)C1=C(C(=O)c2ccc(C)cc2)C(c2ccc(O)c(OC)c2)n2nnnc2N1 (stereo unspecified)	-1%	9%	22%	-7%	1%
CN(C)CC[C@H](c1ccc(Cl)cc1)c1ccccn1	2%[25.6 µM]	2%[25.7 µM]	?	-12%[17.1 µM]	?
Cc1ccccc1CNC(=O)CN(c1cccc(C)c1C)S(C)(=O)=O	2%	.	.	.	.
COCCN(CCOC)S(=O)(=O)c1ccc(C(=O)Nc2nc(C)c(C(C)=O)s2)cc1	0%	1%	-1%	10%	5%
CCOC(=O)c1ccc(N2C(=O)c3n[nH]c(C)c3C2c2ccccc2)cc1 (stereo unspecified)	1%	?	?	?	32µM*
Fc1ccc2[nH]c3c(N4CCN(c5ccccc5)CC4)ncnc3c2c1	?	10µM*	18%	?	31%
COc1ccc(Oc2ncc3nc(C)c(=O)n(Cc4cccc(OC)c4)c3n2)cc1	2%[11.4 µM]	3%	?	4µM*	25µM*
O=C(NC1CCCC1)c1cnn2c(C(F)(F)F)cc(-c3ccco3)nc12	-1%	?	?	?	?
CC(=O)c1ccc2c3c(ccc(O)c13)CC2	-1%	32µM*	-19%[11.4 µM]	?	-6%[11.4 µM]
Cc1sc2nc(CN3CCOCC3)nc(NS(=O)(=O)c3ccc4c(c3)OCCO4)c2c1C	-1%	-4%	5%	?	17%[2.29 µM]
CC(C)C(OC(=O)c1ccco1)C(=O)NCc1ccccc1 (stereo unspecified)	1%	3%	?	?	25µM*
Nc1nc(Cl)nc2c1ncn2[C@@H]1O[C@H](CO)[C@@H](O)[C@H]1O	.	10µM*	.	.	.
Cc1ccc(-c2nn(CC(=O)NCCN3CCOCC3)c(=O)c3ccccc23)cc1	3%	-12%	.	-6%	19%
COc1ccc(CNc2nc(-c3ccc(N(C)C)cc3)nc3ccccc23)c(OC)c1	6%[11.4 µM]	-14%	-20%	?	-21%
